# Test results as given in paper PMC12431657, “Discovery and mechanistic insights of dibenzoylmethane as a broad spectrum inhibitor of coronavirus” (PLOS Pathogens, 2025).
# Counter-ions that a name gives are not always drawn. Like-named read-outs stand apart in the source and are kept apart here. Among all 3,300 compounds or so, about 95 (3%) showed an effect of 50% or more. The full list was thinned out, with strong results kept by preference.
# Tested on: HCoV-229E
# Parameters: species or system Huh-7; HTS, protection from HCoV-229E induced cell death, luminescent cell viability (CellCounting-Lite 2.0), inhibition rate
# Details: 24 h post infection, 1 h compound pre-incubation, 10 µM, inhibitor
SMILES,229E Inhibition rate [%],"229E Inhibition rate (229E Inhibition rate, 24 h) [%]"
Cc1cc(C(=O)O)ccc1O [4-Hydroxy-3-methylbenzoic acid],61.9,–
CCC1(c2ccc(O)cc2)NC(=O)N(C)C1=O (centres unmarked) [4-Hydroxymephenytoin],55.5,–
CCCCCC1C(=O)CCC1CC(=O)OC (centres unmarked) [Methyl dihydrojasmonate],54.7,–
c1cc2c(cc1O[C@H]1OC[C@H]3[C@@H]1CO[C@@H]3c1ccc3c(c1)OCO3)OCO2 [Sesamolin],62.2,–
Cc1cc(O)cc2c1O[C@](C)(CCC[C@H](C)CCC[C@H](C)CCCC(C)C)CC2 [Delta-Tocopherol],8.2,–
CO[C@@H]1[C@H](O)[C@@H](CO)O[C@H]1n1ccc(=O)[nH]c1=O [2′-O-Methyluridine],20.9,–
CC(C)(O)[C@@H]1CC[C@](C)([C@H]2[C@@H](O)C[C@@]3(C)[C@@H]4C[C@H](O)[C@H]5C(C)(C)[C@@H](O[C@@H]6OC[C@@H](O)[C@H](O)[C@H]6O[C@@H]6O[C@H](CO)[C@@H](O)[C@H](O)[C@H]6O)CC[C@@]56C[C@@]46CC[C@]23C)O1 [Astragaloside III],10.8,–
O=c1cc(-c2ccccc2)c2c(O)cc(O)cc2o1 [LC3-mHTT-IN-AN2],50.8,–
CO[C@@H]1[C@@H](OC)[C@H](C)[C@@](O)(CC(=O)O)O[C@H]1[C@H](C)[C@H]1O[C@@]2(CC[C@@](C)([C@H]3CC[C@@](C)([C@@H]4O[C@@H]([C@H]5O[C@](C)(O)[C@H](C)C[C@@H]5C)C[C@@H]4O[C@@H]4C[C@H](OC)[C@@H](OC)[C@H](C)O4)O3)O2)C[C@H](O)[C@H]1C [Maduramicin (ammonium)],3.4,–
C=C1[C@@H](O)[C@]2(O)OC[C@]34[C@H]2[C@@]2(C)[C@H](O)C(=O)C=C(C)[C@@H]2C[C@H]3OC(=O)[C@H](O)[C@@]14O [Eurycomanone],53.4,–
COc1cc([C@@H]2c3cc4c(cc3[C@@H]3OC[C@H]2[C@@H]3CO)OCO4)cc(OC)c1OC [Neoanhydropodophyllol],9.1,–
COc1cc([C@H]2OC[C@H]3[C@@H]2CO[C@@H]3c2ccc(O[C@@H]3O[C@H](CO)[C@@H](O)[C@H](O)[C@H]3O)c(OC)c2)ccc1O[C@@H]1O[C@H](CO)[C@@H](O)[C@H](O)[C@H]1O [Pinoresinol Diglucoside],23.6,–
O=C(O)[C@H]1O[C@@H](Oc2cc(O)c3c(=O)cc(-c4ccc(O)c(O)c4)oc3c2)[C@H](O)[C@@H](O)[C@@H]1O [Luteolin 7-O-glucuronide],11.2,–
CCOC(=O)/C=C/c1ccccc1 [Ethyl cinnamate],4,–
CC[C@@]1([C@H]2O[C@H]([C@H]3O[C@@](O)(CO)[C@H](C)C[C@@H]3C)C[C@H]2C)CC[C@H]([C@@]2(C)CC[C@]3(C[C@H](O)[C@@H](C)[C@@H]([C@H](C)[C@H](OC)[C@@H](C)C(=O)O)O3)O2)O1 [Monensin sodium salt],24.5,–
O=C(O)C(O)Cc1ccccc1 (racemic) [DL-3-Phenyllactic acid],22.4,–
O=C1/C(=C/c2ccc(O)c(O)c2)COc2cc(O)ccc21 [Sappanone A],15.6,–
O=C(O)C(O)Cc1cc2ccccc2[nH]1 (centres unmarked) [Indolelactic acid],16.7,–
CCCCCC(C)C(=O)O (centres unmarked) [2-Methylheptanoic acid],47.5,–

SMILES,229E Inhibition rate [%],"229E Inhibition rate (229E Inhibition rate, 24 h) [%]"
CCCCC[C@H](O)CC(=O)CCc1ccc(O)c(OC)c1 [[6]-Gingerol],52.8,–
COc1cc(C(C)=O)ccc1O [Apocynin],5.3,–
C=C1[C@H]2C[C@H]2[C@]2(C)Cc3occ(C)c3[C@H](O)[C@@H]12 [Lindenenol],28.5,–
CCC/C=C1\OC(=O)C2=C1CC[C@H]1[C@H]3C=C4C(=O)O/C(=C\CCC)[C@@]4(CC3)[C@@H]21 [Levistolide A],60.4,–
CCCCCCC[C@H](O)CC(=O)CCc1ccc(O)c(OC)c1 [8-Gingerol],13.3,–
NCc1ccccc1O [o-Hydroxybenzylamine],9.2,–
CC1(C)Oc2cc3oc(=O)ccc3cc2C[C@@H]1O [Decursinol],0,–
CN1CCC=C(C(=O)O)C1 [Arecaidine],–,7.9
CSCCC(NC(C)=O)C(=O)O (racemic) [N-Acetyl-DL-methionine],32.7,–
C=C(C)[C@@H]1CC[C@]2(C)CC[C@]3(C)[C@H](CC[C@@H]4[C@@]5(C)CCC(=O)C(C)(C)[C@@H]5CC[C@]43C)[C@@H]12 [Lupenone],9.9,–
COc1ccc(/C=C/c2cc(OC)cc(=O)o2)cc1 [Yangonin],44,–
O=c1cc(-c2ccc(O)c(O)c2)oc2cc(O)cc(O)c12 [Luteolin],0,–
COc1ccc(C(C)=O)cc1O [3-Hydroxy-4-methoxyacetophenone],50.5,–
COc1cc(C(=O)O)ccc1O [Vanillic acid],50,–
CO[C@H]([C@H](C)[C@H]1O[C@@]2(CC[C@@](C)([C@H]3CC[C@@](C)([C@@H]4O[C@@H]([C@H]5O[C@@](O)(CO)[C@H](C)C[C@@H]5C)C[C@@H]4C)O3)O2)C[C@H](O)[C@H]1C)[C@H](C)C(=O)O [Monensin B],55.3,–
C[C@H](CCC(=O)O)[C@H]1CC[C@H]2[C@@H]3C(=O)C[C@@H]4C[C@H](O)CC[C@]4(C)[C@H]3CC[C@]12C [7-Ketolithocholic acid],20.5,–
CC1(C)[C@@H](O[C@H]2O[C@H](C(=O)O)[C@@H](O)[C@H](O)[C@H]2O[C@@H]2O[C@H](C(=O)O)[C@@H](O)[C@H](O)[C@H]2O)CC[C@]2(C)[C@H]3C(=O)C=C4[C@@H]5C[C@@](C)(C(=O)O)CC[C@]5(C)CC[C@@]4(C)[C@]3(C)CC[C@@H]12 [Diammonium Glycyrrhizinate],–,0
O=C(O)Cc1ccccc1O [2-Hydroxyphenylacetic acid],12.4,–
O=c1ccc2cc(O)ccc2o1 [6-Hydroxycoumarin],10.6,–

SMILES,229E Inhibition rate [%],"229E Inhibition rate (229E Inhibition rate, 24 h) [%]"
O=Cc1cccs1 [2-Thiophenecarboxaldehyde],6.5,–
CC(=O)c1ccc(O)c(C)c1 [4'-Hydroxy-3'-methylacetophenone],11.7,–
C[C@@H](O)C(=O)O [D-(-)-Lactic acid (sodium)],8.1,–
C[C@]12CC[C@@H]3c4ccc(O)cc4CC[C@H]3[C@@H]1CC[C@H]2O [Alpha-Estradiol],18.2,–
O=c1c(O)c(-c2ccccc2)oc2cc(O)cc(O)c12 [Galangin],8,–
C[C@@H]1CC[C@]2(C(=O)O[C@@H]3O[C@H](CO)[C@@H](O)[C@H](O)[C@H]3O)CC[C@]3(C)C(=CC[C@@H]4[C@@]5(C)CC[C@H](O)[C@@](C)(CO)[C@@H]5CC[C@]43C)[C@@H]2[C@]1(C)O [Pedunculoside],10.8,–
O=C(O)[C@H](O)c1ccccc1 [D-(-)-Mandelic acid],7.5,–
COc1ccc(CC(=O)O)cc1 [2-(4-Methoxyphenyl)acetic acid],0,–
C=C1C[C@@]23CC[C@H]4[C@@](C)(CCC[C@@]4(C)C(=O)O)[C@@H]2CC[C@@H]1C3 [Kaurenoic acid],8.8,–
c1cc2c(cc1[C@H]1OC[C@@H]3[C@H]1CO[C@H]3c1ccc3c(c1)OCO3)OCO2 [(-)-Asarinin],9.2,–
Cc1ncc(C[n+]2csc(CCOP(=O)(O)O)c2C)c(N)n1 [Thiamine monophosphate (chloride) (dihydrate)],12.1,–
CC(C)(O)CC[C@@H](O)[C@](C)(O)[C@H]1CC=C2C3=C(CC[C@@]21C)[C@@]1(C)C[C@H](O)[C@H](O)C[C@H]1C(=O)C3 [Podecdysone B],11.2,–
Oc1ccc([C@H]2COc3cc(O)ccc3C2)cc1 [(-)-(S)-Equol],8.5,–
COc1ccc(C(=O)O)cc1O [Isovanillic acid],0,–
O=c1cc(-c2ccccc2)oc2cc(O)cc(O)c12 [Chrysin],0,–
CCCCCCCCC[C@H](O)CC(=O)CCc1ccc(O)c(OC)c1 [10-Gingerol],32.3,–
C[C@@H]1O[C@@H](O[C@H]2[C@H](O)[C@@H](O)[C@H](OC[C@H]3O[C@@H](OC(=O)[C@]45CCC(C)(C)C[C@H]4C4=CC[C@@H]6[C@@]7(C)CC[C@H](O[C@@H]8OC[C@H](O)[C@H](O)[C@H]8O)[C@@](C)(CO)[C@@H]7CC[C@@]6(C)[C@]4(C)CC5)[C@H](O)[C@@H](O)[C@@H]3O)O[C@@H]2CO)[C@H](O)[C@H](O)[C@H]1O [Hederacoside D],–,40.4
COc1cc(CNC(=O)CCCCCCCC(C)C)ccc1O [Homodihydrocapsaicin I],33,–
